SKKanGAS inh – blocks kanamycin growth of S. pyogenes SKKanGAS strain; BacTiter-Glo, 6 h; inhibition, % at 7.5 µM; 300,000 compounds, 1.3% hits; AID 1662;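 active means mean replicate score, as percent of positive control median, at least 50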;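 further: strain carries kanamycin resistance gene driven by streptokinase promoter and grows in 40 µg/ml kanamycin; loss of luminescence reflects streptokinase promoter inhibition or plain growth inhibition; 0% = median of DMSO wells and 100% = positive control at its reference dose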
tim10-1 inh – inhibits growth of tim10-1 mutant yeast | S. cerevisiae tim10-1 ts strain growth, BacTiter-Glo, 24 h | 330,000 compounds, 2.2% hits | inhibition, % at 20 µM;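 active means inhibition of at least 40%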;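 further: mutant grown at 25 °C; 0% = DMSO wells with yeast and 100% = wells holding no yeast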
V-ATPase pH – regulators of yeast V-ATPase proton transport. S. cerevisiae, pHLuorin cytosolic pH fluorescence. response, % at 10 µM. 350,000 compounds, 0.37% hits. AID 504577; in the data active means response mostly above about 7.3%, no sharp cut-off; inactive means mostly below about 5.4%; further: actives read high
TIM10 inh – TIM10 yeast growth inhibition; S. cerevisiae TIM10 strain growth, BacTiter-Glo luminescence, 24 h; inhibition, % at 10 µM; 330,000 compounds, 1.4% hits; AID 463195;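 active means inhibition of 40% or more at the single tested concentration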;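 further: wild-type TIM10 isogenic control strain grown at permissive 25 °C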
PfHsp90 set2 – reduces growth (ATP signal) of yeast expressing P. falciparum Hsp90. S. cerevisiae expressing PfHsp90, BacTiter-Glo ATP, 48 h; yeast lacking PDR1 and PDR3 efflux regulators. inhibition, % at 9.4 µM. 310,000 compounds, 0.32% hits;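 active means every replicate shows inhibition above about 80%, whatever the replicate mean, limit read from the data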;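 further: 0% = DMSO neutral controls and 100% = 20 µM radicicol positive controls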
tim23-1 inh – inhibits growth of tim23-1 mutant yeast; inhibition, % at 20 µM; 330,000 compounds, 1.3% hits; S. cerevisiae tim23-1 growth, BacTiter-Glo luminescence, 24 h;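 active means growth inhibition of the mutant yeast at or above 50%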;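 further: temperature-sensitive mutant grown at 25 °C; plate controls were DMSO-treated mutant yeast for no effect and medium wells lacking yeast for full effect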
tim10-1 conf – confirmation of tim10-1 mutant yeast growth inhibitors; shares compounds with tim10-1 inh; S. cerevisiae tim10-1 ts strain growth, BacTiter-Glo, 24 h; inhibition, % at 20 µM; 7,400 compounds, 56% hits;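 active means inhibition of yeast growth at or above a set limit in either of two repeat tests at 20 µM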;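 further: tim10-1 mutant grown at permissive 25 °C to find synthetic lethal compounds; 0% = DMSO yeast wells and 100% = medium wells without yeast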
The depositor's hits bear a star; · = no result given. An excerpt weighted towards active compounds, which were near 4.6% of everything screened.

SMILES	SKKanGAS inh	tim10-1 inh	V-ATPase pH	TIM10 inh	PfHsp90 set2	tim23-1 inh	tim10-1 conf
COc1ccccc1-c1noc(CCC(=O)Nc2cc(C(F)(F)F)ccc2Cl)n1	5.4	43.1*	0.5	10.6	·	25.0	22.4
CC(=O)N(C(C)=O)C1=C(C#N)C2(CCCCC2)Cc2ccccc21	0.4	46.5*	-1.5	34.0	-15.2	49.9	34.5*
Oc1ccc(Cl)cc1N=Nc1ccccc1	8.6	4.3	0.3	-2.2	7.0	0.6	·
COC(=O)CN1C(=S)N(c2ccc(OC)cc2)C(=O)/C1=C/c1ccc(N2CCOCC2)cc1	-2.0	·	2.9	·	5.9	·	·
COc1ccc(Oc2nc(SC)nc3ccsc23)cc1	16.3	18.6	0.5	24.0	-0.1	32.4	·
CN(C)S(=O)(=O)c1cccc(NC(=S)NN=C(Cc2ccccc2)Cc2ccccc2)c1	8.1	43.6*	0.8	21.9	-45.3	41.0	22.0
COc1ccc(-c2nnc(SCc3nc4ccccc4c(=O)[nH]3)o2)cc1	-1.4	-12.2	-1.7	-11.4	8.9	-19.7	·
CCOC(=O)c1ccccc1NC(=O)C1CC(=O)N(C2CCCC2)C1 (stereo not drawn)	·	·	-1.9	·	-0.5	·	·
O=C(Nc1nnc(C2=COCCO2)o1)c1ccc(Br)cc1	101.1*	41.7*	-0.2	29.6	-12.8	33.8	38.9*
O=C(NCc1cccs1)c1ccc([N+](=O)[O-])cc1Cl	-1.3	12.5	2.3	-5.5	-41.1	17.1	·
Cc1ccc(NC(=O)CN(c2ccc(Cl)cc2)S(=O)(=O)c2cc([N+](=O)[O-])ccc2Cl)c(C)c1	33.3	44.5*	3.8	3.9	22.6	33.9	22.6
COc1ccc(C/C(N)=N/OC(=O)Cc2ccccc2)cc1OC	0.4	16.0	-1.6	-1.8	9.1	16.0	·
S=C(Nc1nc2c(s1)CCCC2)NC1CC1	29.3	41.3*	1.0	9.6	-17.4	14.2	4.5
O=C(O)c1ccc(Cl)c(S(=O)(=O)Nc2ccccc2C(=O)Nc2ccc(Cl)cc2)c1	17.4	3.9	0.0	14.5	10.1	8.7	·
COc1ccccc1-c1c(C)nn2c(N3CCC(C(N)=O)CC3)cc(C)nc12	3.5	8.4	-0.8	-1.1	-14.3	7.4	·
CCOc1ccc(C=NN2CCCCCC2)cc1OCC	·	·	1.5	·	-13.1	·	·
C/C(=N/NC(=O)c1ccc(C(C)(C)C)cc1)c1ccccn1	105.7*	47.0*	0.5	3.8	-18.2	40.6	15.0
Cc1cccc(CN2C(=O)/C(=C\c3ccc(C(=O)NCCN4CCOCC4)cc3)Sc3ccccc32)c1	7.3	42.0*	-3.5	10.5	41.1	35.0	9.7
COc1ccc([C@H]2C[C@H](O)[C@@H](n3cc(COC(=O)c4ccccc4)nn3)CN2CC2CCCCC2)cc1	·	·	0.6	·	·	·	·
S=C1Nc2ccccc2CS1	·	·	0.8	·	·	·	·
Oc1cccc(Oc2ncc(C(F)(F)F)cc2Cl)c1	-6.0	48.7*	-0.9	23.6	-20.8	13.5	40.5*
CC(C)C(c1nnnn1C1CCCCC1)N1CCCc2ccccc21 (stereo not drawn)	12.0	43.5*	-4.3	25.6	-19.1	18.2	29.5
O=C(c1ccc(O)cc1)c1ccc(Cl)cc1	3.2	40.0	-1.1	-3.9	4.8	39.5	25.7
CCOC(=O)C1=C(N)Oc2cc(O)ccc2C1c1cccc([N+](=O)[O-])c1 (stereo not drawn)	-3.5	45.9*	0.9	37.7	-10.2	43.8	29.8
COc1cccc(N2CCN(C(=O)c3cc(-c4ccc(F)cc4)[nH]c3C)CC2)c1	12.5	50.0*	0.9	21.0	-27.1	39.2	26.8
C[C@H](CO)N1C[C@H](C)[C@@H](CN(C)C(=O)c2ccc(F)cc2)Oc2cc(Br)ccc2S1(=O)=O	·	·	3.1	·	·	·	·
